# Test results: the supplement of paper PMC11577813, “Eurasian spruce bark beetle detects lanierone using a highly expressed specialist odorant receptor, present in several functional sensillum types” (BMC Biology, 2024)
# ± gives the standard deviation of the averaged measurements.
# Test system: ipsdienol A-neuron OSN class
# Assay: net action potential response of A-neuron (blank-subtracted) (spikes/s (Hz)); higher = stronger excitation
# Conditions: 10 µg on filter paper; neuron: A neuron (large spike amplitude)
# Experimental: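 Single sensillum recordings from antennal olfactory sensilla of live adult Ips typographus. Each compound was 10 µg in paraffin oil on filter paper, delivered as a 0.5 s puff. Net response = spikes in the first 0.5 s of response minus the 0.5 s pre-stimulus count, doubled to give Hz, with blank response subtracted. Values are for the large-spike A-neuron class of each of seven sensillum types that co-house the lanierone B-neuron; N = 1-4 sensilla, averaged.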
row,SMILES,net action potential response
1,Cc1ccccc1 [Toluene],-1.33 ± 5
2,O=Cc1ccccc1 [Benzaldehyde],2 ± 4
3,C=CCc1ccc(OC)cc1 [Estragole],2.67 ± 1.1
